Data taken from PubChem BioAssay.
Activity calls are given as the source filed them. No rule for the calls is given here.

target: Pantothenate synthetase (Mycobacterium tuberculosis (strain ATCC 25618 / H37Rv)) (UniProt P9WIL5); test: Recombinant Mtb pantothenate synthetase (PanC) inhibitors, coupled enzyme, confirmatory (AID 375); settings: coupled enzyme assay; at 10 µM, active compounds read high;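 also: 0% = full reaction with vehicle and 100% = no enzyme background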
Sequence (P9WIL5 whole entry, looked up): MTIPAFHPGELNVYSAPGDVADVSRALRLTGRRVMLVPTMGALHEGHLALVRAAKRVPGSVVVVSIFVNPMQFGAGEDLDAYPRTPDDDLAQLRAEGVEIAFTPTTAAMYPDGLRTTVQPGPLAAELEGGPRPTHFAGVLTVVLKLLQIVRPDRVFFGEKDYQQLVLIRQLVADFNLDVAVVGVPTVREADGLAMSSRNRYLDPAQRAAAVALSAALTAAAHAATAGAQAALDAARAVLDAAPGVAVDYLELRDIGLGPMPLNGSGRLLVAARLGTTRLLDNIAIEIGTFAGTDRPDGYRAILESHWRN

Compound | inhibition
Fc1ccc(-c2nnc3ccc(N4CCCC4)nn23)cc1 | 1% (inactive)
CCOc1ccc(OCC)c(NC(=O)CN2CCN(C(=O)c3ccco3)CC2)c1 | 0% (inactive)
CC(=O)C1=C(O)C(=O)N(Cc2ccco2)C1c1ccc(F)cc1 (stereo not given) | 10% (inactive)
CCc1nnc(NC(=O)CSc2nnc3ncccn23)s1 | 11% (inactive)
O=C(Nc1ccccc1)N(Cc1cccnc1)Cc1ccco1 | 0% (inactive)
CC(=O)c1cc(C#N)c(SCC(=O)OC(C)C)nc1C | 4% (inactive)
Cc1ccnc2c(N3C(=O)C4C5C=CC(C5)C4(C)C3=O)cccc12 (stereo not given) | 0% (inactive)
CC1=C(C(=O)OC2CCCCCC2)C(c2ccc(C)o2)C2=C(CCCC2=O)N1 (stereo not given) | 0% (inactive)
COc1ccc(CN(CC(=O)NCc2ccco2)C(=O)CCC(=O)Nc2nccs2)cc1 | 0% (inactive)
CCCCc1noc2c1/C(=N\O)CC(c1ccccc1)C2 (stereo not given) | 3% (inactive)
CN(C)c1cc(NC(=O)CN2CCOCC2)c2ccccc2n1 | 3% (inactive)
CCCNC(=O)N1CCN(S(=O)(=O)c2ccc(C)c(C)c2)CC1 | 4% (inactive)
COc1ccc(S(=O)(=O)Nc2ccc(Cl)cn2)c(C)c1C | 1% (inactive)
Cc1occc1C(=O)N1CCN(c2ncccn2)CC1 | 6% (inactive)
COc1ccc(-c2cc(C(F)(F)F)n3ncc(C(=O)NCC4CCCO4)c3n2)cc1 (stereo not given) | 0% (inactive)
C[C@@H]1CCC[C@H](C)N1NC(=O)c1ccc(Cl)c(S(N)(=O)=O)c1 | 0% (inactive)
Cc1cccc(-n2c(=O)cc(N3CCN(c4ccc(F)cc4)CC3)[nH]c2=O)c1 | 0% (inactive)
O=C(OCC(=O)N1CCCC1)c1cncc(Br)c1 | 1% (inactive)
CC(C)C[C@H]1C(=O)N2CCC[C@H]2[C@]2(O)O[C@](NC(=O)[C@@H]3C=C4c5cccc6[nH]c(Br)c(c56)CC4N(C)C3)(C(C)C)C(=O)N12 (stereo not given in full) | 4% (inactive)
CC(C)(C)c1nnc(NC(=O)C2CCN(c3ncccn3)CC2)s1 | 1% (inactive)

Compound | inhibition
COc1ccc2[nH]c(=O)c(CN(CC3CCCO3)C(=O)Nc3ccc(F)cc3)cc2c1 (stereo not given) | 0% (inactive)
Cc1ccc(-c2nc3cc(N)ccc3o2)cc1 | 0% (inactive)
Cc1csc(NC(=O)c2ccoc2C)n1 | 0% (inactive)
Cc1nnc(NC(=O)c2ccco2)s1 | 5% (inactive)
CCn1c(=O)n(CC(=O)N(C)Cc2ccccc2)c(=O)c2ccccc21 | 12% (inactive)
Clc1ccc(Cl)c(-c2ccc(/C=N/c3ncn[nH]3)o2)c1 | 4% (inactive)
COC(=O)c1ccccc1NC(=O)c1cnc2sccn2c1=O | 5% (inactive)
CCc1noc(C)c1C(=O)NCCc1ccc(OC)c(OC)c1 | 3% (inactive)
COc1ccccc1N1CCN(C(CNS(=O)(=O)c2cc(F)ccc2F)c2cccnc2)CC1 (stereo not given) | 0% (inactive)
Cc1ccc(S(=O)(=O)CCc2nnc(NC(=O)c3cnccn3)s2)cc1 | 8% (inactive)
COc1ccc(S(=O)(=O)N2CCC(C(=O)c3ccc4c(c3)OCCO4)CC2)cc1 | 0% (inactive)
CCOC(=O)N1CCN(C(=O)CN(Cc2ccccc2)S(=O)(=O)c2ccc(OC)c(C)c2)CC1 | 5% (inactive)
Cc1csc(NC(=O)C2CCCO2)n1 (stereo not given) | 0% (inactive)
COc1ccc(CCNC(=O)C2(C)CCC(=O)N2Cc2ccc3c(c2)OCO3)cc1OC (stereo not given) | 1% (inactive)
CC(C)Oc1cccc(-c2cc(C(=O)N3CCN(S(C)(=O)=O)CC3)c3ccccc3n2)c1 | 5% (inactive)
COc1ccc(OCCN2C(=O)NC(C)(c3ccc(C)cc3)C2=O)cc1 (stereo not given) | 1% (inactive)
CCCNS(=O)(=O)c1ccc(OCC(=O)Nc2ccccc2F)cc1 | 0% (inactive)
CS(=O)(=O)NCc1nnc(SCC(=O)NC2CCCCC2)n1-c1ccc(F)cc1 | 0% (inactive)
CCOC(=O)C1=C(C)OC(N)=C(C#N)C1c1ccoc1 (stereo not given) | 0% (inactive)
COCCN1C(=O)C(=O)/C(=C(/O)c2cccc(S(=O)(=O)N(C)C)c2)C12C(=O)N(C)c1ccccc12 (stereo not given) | 8% (inactive)
